Assay results as given in publication PMC5540273 (PLoS ONE, 2017).

Experiments:
Details in all cases: concentration: 1 μM, replicates: in singlicate; n = 1
EPHA7 = system: EPHA7
EPHA8 = system: EPHA8
EPHB1 = system: EPHB1
EPHB2 = system: EPHB2
EPHB3 = system: EPHB3
EPHB4 = system: EPHB4
EPHB6 = system: EPHB6
ERBB2 = system: ERBB2
ERBB3 = system: ERBB3
ERBB4 = system: ERBB4
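Also: KINOMEscan kinase panel screen.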

SMILES	%Inh (EPHA7) [%]	%Inh (EPHA8) [%]	%Inh (EPHB1) [%]	%Inh (EPHB2) [%]	%Inh (EPHB3) [%]	%Inh (EPHB4) [%]	%Inh (EPHB6) [%]	%Inh (ERBB2) [%]	%Inh (ERBB3) [%]	%Inh (ERBB4) [%]
COc1cccc(NC(=O)NCCNc2ccnc(Nc3ccc(F)cc3)n2)c1 [GSK1379879]	0	2	5	0	8	19	14	39	24	20
COc1cc(Nc2nccc(N3CCC(NS(=O)(=O)c4ccc(NC(C)=O)cc4)CC3)n2)cc(OC)c1OC [GSK1379825]	0	11	6	30	55	38	96.8	18	38	20
COc1cccc(C2=C(Nc3cccc(O)c3)C(=O)NC2=O)c1 [SB-390771]	10	18	11	16	31	16	49	23	0	2
c1ccc(Oc2ccc(Nc3ccnc4cc(-c5ccc(CN6CCCCC6)o5)ccc34)cc2)nc1 [GW567143]	0	12	6	0	4	7	66	18	96	51
Cl.O=C(Nc1ccc(Oc2ccc3[nH]c(NC(=O)c4ccco4)nc3c2)cc1)Nc1cc(C(F)(F)F)ccc1F [GW683134]	86	99.5	70	72	24	60	93.7	9	0	29
COC(=O)Nc1nc2ccc(Oc3ccc(CC(=O)Nc4cc(C(F)(F)F)ccc4F)cc3)cc2[nH]1 [GW680903]	9	64	32	26	9	20	22	30	12	7
O=C(Nc1n[nH]c2nc(-c3ccccc3O)ccc12)C1CC1 [SB-711880]	58	37	0	0	0	0	53	0	0	0
Cc1ccc(NC(=O)c2ccnc(N3CCCCC3)c2)cc1-c1ccc(C(=O)NCC2CC2)cc1 [GW775610]	0	0	0	0	0	0	5	21	0	19
Nc1ncc(-c2cn[nH]c2)c2scc(-c3ccc4c(c3)CCN4C(=O)Cc3ccccc3)c12 [GSK2593067]	0	14	5	0	0	0	97.6	0	0	0
NCCC(NC(=O)c1cc(Br)c(-c2ccnc3[nH]ccc23)s1)c1ccccc1.O=C(O)C(F)(F)F.O=C(O)C(F)(F)F (stereo not drawn) [GSK1307810]	3	11	4	0	0	0	27	39	19	21
CC(C)(C)c1ccc(C(=O)Nc2cn3cc(-n4ccnc4)ccc3n2)cc1	0	0	3	8	0	0	2	29	8	37
N#CC1(c2cccc(C(=O)Nc3cccc(Oc4ccc5nc(NC(=O)C6CC6)sc5n4)c3)c2)CC1	0	98.9	95.8	100	50	95.9	99.5	22	0	0
CC(C)c1nc(-c2cccc(NS(=O)(=O)c3c(F)cccc3F)c2)c(-c2ccnc(Nc3ccc(N4CCOCC4)nc3)n2)s1.Cl [GSK1723980]	0	93	24	0	0	0	97.4	86	97.8	95
Cc1cc(-c2ccnc(Nc3cccc(C#N)c3)n2)cc(C)c1O [GSK1440913]	18	21	18	19	18	16	90.3	27	7	0
Cc1cccc(Nc2nc(N[C@H]3CCCC[C@H]3N)ncc2C(N)=O)c1.Cl [GSK986310]	21	9	32	25	15	4	17	20	0	21
